Changes are numbered by the printed parent chain. The full ranking holds about 24,000 sequences; the median of “enrichment r” is about 0.99, and the highest 2% start at about 3.7. The sample as a whole holds a higher share of the highest values than the screen did.
T1: UNK ZnF1-3 (human, UniProt Q9C0B0 31-174)
T1 sequence: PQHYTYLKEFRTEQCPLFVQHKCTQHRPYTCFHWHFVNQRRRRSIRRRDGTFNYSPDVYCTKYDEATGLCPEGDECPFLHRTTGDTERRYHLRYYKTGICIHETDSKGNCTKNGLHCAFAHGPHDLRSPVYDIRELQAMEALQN

B1: chr17:57737884:57737885:+_ENSG00000141367_ENST00000269122|hu_mus|motif|central (ssRNA)
RNA: GGGAGUUCUACAGUCCGACGAUCGUUUCCCUGGGCGAAGAGAGCAUUAAAUUUCCGGGCAAAGAGUUCUUCAGCACCAGCGGAGUUGUUCCGCACAGCCAUUCUCAGAGCCAAGUCAGGAUUUUGUAGGACAUUGGUGAUAUACAACAGAGGAUUGAGCAUCA
B2: chr3:101400026:101400027:-_ENSG00000114391_ENST00000394077|hu_mus|FALSE|FALSE (ssRNA)
RNA: GGGAGUUCUACAGUCCGACGAUCCUACCACACUAGCGUUUCCCACCAACUCUGGGGGCAGAGACCUUCACAGGCUUCACAAUCUUUUGUUUAGGUGCUGCCUUUGUGGGGGCCUUGGCAGCAGCCAUUGCUGUCUUCUUUGAUCAACAGAGGAUUGAGCAUCA
B3: chr2:48026839:48026840:+_ENSG00000116062_ENST00000540021|hu_hu|hu_hu_hu_mus_False|18_58 (ssRNA)
RNA: GGGAGUUCUACAGUCCGACGAUCAUAGUGAGCCACUAGCGUCCUAAAUCUGGAACAGUGGCGGUCAUCCGAAAACUGACCUAUGAAAAACUUGCCCAGUGAAGUGUCCACAAAGCACACACCAUAUACACGAGUGUGACCAGACAACAGAGGAUUGAGCAUCA
B4: chr7:108213676:108213677:+_ENSG00000128590_ENST00000249356|hu_hu|FALSE|FALSE (ssRNA)
RNA: GGGAGUUCUACAGUCCGACGAUCUCCAUGAAAUCUAUUUUCAGUCUGUACUGUAUGCUGAUUGGUAGAGUCAAAACCACUAAAAGAAAACAUUUUCUCCAUAUCUUCAAACAUGUCAUCAAAUAAUCCACCUCCAAAAGAAAACAACAGAGGAUUGAGCAUCA
B5: chr15:91426070:91426071:+_ENSG00000140564_ENST00000268171|hu_mus|FALSE|FALSE (ssRNA)
RNA: GGGAGUUCUACAGUCCGACGAUCGGCAGCCAUGGGAAGGGCAGGGUGGGUGUGGGCAUGAGAAGGUCAAGGGUCCAGCUGCUACCCCCAUUAAAAAUACAAAAAAAAAAAAAAAAAAGAAUCAGCAUCUAAAGUGAAUAAUCACAACAGAGGAUUGAGCAUCA
B6: 131763144_131763264_1223_3pUTR_ENSMUSG00000079037_ENSMUST00000091288|mouse|control|control (ssRNA)
RNA: GGGAGUUCUACAGUCCGACGAUCUCACCUUGUACUCUGGGUACAAGUCAGGGGAUACACCAGUAUUUAUUCACUAGACCAAAACAAAGCCCCAACUAGCCAGCAGUUAUUUGGUGUUAUAUUCUUAUUGGCCCGGUGUUAGCACAACAGAGGAUUGAGCAUCA
B7: 35171164_35172336_3352_CDS_ENSMUSG00000029104_ENSMUST00000080036|mouse|control|control (ssRNA)
RNA: GGGAGUUCUACAGUCCGACGAUCGGGGGCACUCGCUGCUAGCAAGUUUCCAGCCAAAAUCAAGGCAUCCUGAUGGGCUGAGAGAUCCAGUGGGAACCAAGCUGAUGAAAGCAAGGUGAGAAUCAUGGAGGCCAUCCCAACAGUCAACAGAGGAUUGAGCAUCA
B8: chr4:95690885:95690886:+_ENSMUSG00000028572_ENSMUST00000156910|mus_mus|mus_mus_mus_hu_False|78_88 (ssRNA)
RNA: GGGAGUUCUACAGUCCGACGAUCUUUAGAAAAUGUUAAAUACCAUGAGCAUGCUAAGUAAUUUUAAUAUUUUAUUUUACCAGAAGUCACAGGCAAGCAGACACUACAAGAAUAUAUGAAAAUGAAACUCAACAAUAUAACUGUCAACAGAGGAUUGAGCAUCA
B9: chr2:202488911:202488912:-_ENSG00000155755_ENST00000286196|hu_mus|hu_hu_hu_mus_False|8_98 (ssRNA)
RNA: GGGAGUUCUACAGUCCGACGAUCAUUGAAACAUUUUCAUAAUAUUGCAGUAGCAUUUCAGCAUUAUGUAACAAAAGCUCAAUUGUAAAUACAUGUAUCUUAUAAAAAUACACUUAAAAACACGAGUAAAAAUGGGAGGCGCCACAACAGAGGAUUGAGCAUCA
B10: chr1:182620099:182620100:+_ENSMUSG00000058729_ENSMUST00000085803|mus_mus|motif|central (ssRNA)
RNA: GGGAGUUCUACAGUCCGACGAUCAACAACAAAGCUUUUAUAAAUUAUGAUAAAUUAAAAUAUUUAUUAUUAUAAUUGAUCGGUAGAACCAUGUCCCACUGUCAGUAUAUGAAACAUACACUUAAGUCCGUGUUUCCCAUCUGUCAACAGAGGAUUGAGCAUCA
B11: chr10:70744696:70744697:+_ENSG00000165732_ENST00000354185|hu_hu|motif|central (ssRNA)
RNA: GGGAGUUCUACAGUCCGACGAUCUUAAAUUAGAAAAUAUUUUCUUUGUAGAAAAUAGUAAAAAUUAUAACAUUUACCAAGCGGACCCAACAAGUUCAUUUAAACCAAAAAGUAGCUAAAUACAUUAUACAUUUAUAAAUACAGCAACAGAGGAUUGAGCAUCA
B12: chr16:23113652:23113653:+_ENSMUSG00000022884_ENSMUST00000115341|mus_mus|FALSE|FALSE (ssRNA)
RNA: GGGAGUUCUACAGUCCGACGAUCCCACAAGUAUAUUAUUAAAUGAUAGAGAACAUCUAAUACAACCAUUUCUACAUAACUAGUAAAUGAAUUUCUAAGAAAAAAAGAUUUUACAGACCCCAUCUUUUAUACCCACCCCCAACACAACAGAGGAUUGAGCAUCA
B13: chr5:67446008:67446009:+_ENSMUSG00000037736_ENSMUST00000038188|mus_mus|FALSE|FALSE (ssRNA)
RNA: GGGAGUUCUACAGUCCGACGAUCGCCCCCAAGGGUAAGUAACACAAAUGUCUCCGGGAAUACAGUAUAUAUUAUCAGACUAGUGUCUUUGCAUUAAAAAAAAAAAAAGUUAUAGUUCAGAGUCAGAACUCGCUGGGGUAUCUACAACAGAGGAUUGAGCAUCA
B14: chr5:32794366:32794367:+_ENSMUSG00000014956_ENSMUST00000015100|mus_mus|FALSE|FALSE (ssRNA)
RNA: GGGAGUUCUACAGUCCGACGAUCAGAAGAGAGCCAGCUAUCCAAGGCUUGUCAAAAAGGAUUCUCAUGUUCUGUGAAUCUAAAAACAAACAAACAACAAAAACCCCAAAAAACAAAACCAAUGCAGGUGAGGGUAAUACCAGACAACAGAGGAUUGAGCAUCA
B15: chr5:67446008:67446009:+_ENSMUSG00000037736_ENSMUST00000038188|mus_mus|motif|central (ssRNA)
RNA: B13 RNA with U80G, A81G

Molecular target: T1, UNK ZnF1-3
Test: nsRBNS (natural sequence RNA bind-n-seq); RBNS binding buffer (assumed for nsRBNS): 25 mM Tris pH 7.5, 150 mM KCl, 3 mM MgCl2, 0.01% Triton X-100, 500 ug/ml BSA, 20 U/ml SUPERase-In, 4 C; UNK is unkempt and MSI1 is Musashi-1; names of the RNAs are library labels; protein concentration not given here; high values mean tight binding

Binder	binding signal [enrichment R]
B1	2.06
B2	0.756
B3	1.26
B4	1.22
B5	19.6
B6	0.474
B7	1.2
B8	3.29
B9	0.677
B10	7.41
B11	3.65
B12	3.96
B13	5.07
B14	1.31
B15	3.48

— PMC12136788
